SNCA expr inhib: SNCA gene expression inhibition; HEK-293 SNCA-luciferase knock-in, luminescence, 24 h; AID 1671194; actives 0.17% (n = 140,000); Potency, µM (top dose mostly 57.2 µM), inactives show top-dose activity change, negative = inhibition, actives largely listed as inhibitors;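 note: plate controls were DMSO cells for no effect and cell-free wells for full effect; nearly all actives have a fitted effect of over 45% in size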
NIH3T3 tox: NIH 3T3 cell cytotoxicity; actives 4.3% (n = 94,000); NIH 3T3 viability, CellTiter-Glo ATP luminescence, 48-72 h; Potency, µM (doses to about 96.7 µM), for inactives: top-dose activity change, negative = cytotoxicity, usual class: inhibitors; AID 1345082; note: % is set by controls: 0 for no effect and ±100 for the full control effect; nearly all actives have a fitted effect of over 55% in size
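ATP-dependent luminescence (CellTiter-Glo) served as the viability signal for NIH 3T3 cells treated with compound for 48 or 72 hr at 37 °C.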
SNCA viab count: reduces viability of HEK-293 SNCA reporter cells; HEK-293-SNCA-luc viability, GF-AFC fluorescence, 24 h; Potency, µM (doses to about 57.1 µM), without a hit: top-dose activity change, negative = cytotoxicity, hits mostly cytotoxic; actives 0.12% (n = 150,000); AID 1671193;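 note: 0% = DMSO-treated cells and -100% = medium-only wells without cells; nearly all actives have a fitted effect of over 30% in size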
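HEK-293-SNCA-luc cells (1500/well) plated 24 h, then exposed 24 h to a dilution series; GF-AFC added 30 min at 37C, fluorescence 405/540 nm; normalised to medium-only and DMSO wells, Hill fit.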
FLuc inh-1: inhibitors of firefly (Photinus pyralis) luciferase. purified P. pyralis luciferase, luminescence, biochemical. Potency, µM (doses to about 115 µM), actives largely listed as inhibitors. actives 2.5% (n = 76,000); note: % is set by controls: 0 for no effect and ±100 for the full control effect; nearly all actives have a fitted effect of over 65% in size
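Luminescence read by CCD imager after adding enzyme (10nM final) to wells holding compound, titrated in qHTS. Substrates 10uM each D-luciferin and ATP; buffer 50mM Tris acetate pH 7.5, 10mM Mg acetate, Tween-20, BSA.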
HEK293 tox: kills HEK 293 cells | HEK 293 viability, ATP luminescence (CellTiter-Glo), 48-72 h | Potency, µM (titrated, usually from 115 µM), for inactives: at the top dose activity change, negative = cytotoxicity, most hits filed as inhibitors | actives 6.6% (n = 94,000); note: % is set by controls: 0 for no effect and ±100 for the full control effect; nearly all actives have a fitted effect of over 60% in size
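Pintool-delivered compounds were incubated with HEK 293 cells (250 cells/well) at 37 degree Celsius for 48 or 72 hr. ATP-dependent luminescence (CellTiter-Glo) then reported remaining viable cells.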
NPR1 antag: antagonists of human natriuretic peptide receptor Npr1 | P16066 | HEK293 hNpr1 GloSensor cGMP, ANP-stimulated luminescence | Potency, µM (series often up to 46.3 µM), for inactives: top-dose activity change, negative = inhibition, most hits filed as inhibitors | actives 1.6% (n = 76,000); calls by dose curve; note: % is set by controls: 0 for no effect and ±100 for the full control effect; nearly all actives have a fitted effect of over 60% in size
Target sequence (P16066 whole entry, looked up): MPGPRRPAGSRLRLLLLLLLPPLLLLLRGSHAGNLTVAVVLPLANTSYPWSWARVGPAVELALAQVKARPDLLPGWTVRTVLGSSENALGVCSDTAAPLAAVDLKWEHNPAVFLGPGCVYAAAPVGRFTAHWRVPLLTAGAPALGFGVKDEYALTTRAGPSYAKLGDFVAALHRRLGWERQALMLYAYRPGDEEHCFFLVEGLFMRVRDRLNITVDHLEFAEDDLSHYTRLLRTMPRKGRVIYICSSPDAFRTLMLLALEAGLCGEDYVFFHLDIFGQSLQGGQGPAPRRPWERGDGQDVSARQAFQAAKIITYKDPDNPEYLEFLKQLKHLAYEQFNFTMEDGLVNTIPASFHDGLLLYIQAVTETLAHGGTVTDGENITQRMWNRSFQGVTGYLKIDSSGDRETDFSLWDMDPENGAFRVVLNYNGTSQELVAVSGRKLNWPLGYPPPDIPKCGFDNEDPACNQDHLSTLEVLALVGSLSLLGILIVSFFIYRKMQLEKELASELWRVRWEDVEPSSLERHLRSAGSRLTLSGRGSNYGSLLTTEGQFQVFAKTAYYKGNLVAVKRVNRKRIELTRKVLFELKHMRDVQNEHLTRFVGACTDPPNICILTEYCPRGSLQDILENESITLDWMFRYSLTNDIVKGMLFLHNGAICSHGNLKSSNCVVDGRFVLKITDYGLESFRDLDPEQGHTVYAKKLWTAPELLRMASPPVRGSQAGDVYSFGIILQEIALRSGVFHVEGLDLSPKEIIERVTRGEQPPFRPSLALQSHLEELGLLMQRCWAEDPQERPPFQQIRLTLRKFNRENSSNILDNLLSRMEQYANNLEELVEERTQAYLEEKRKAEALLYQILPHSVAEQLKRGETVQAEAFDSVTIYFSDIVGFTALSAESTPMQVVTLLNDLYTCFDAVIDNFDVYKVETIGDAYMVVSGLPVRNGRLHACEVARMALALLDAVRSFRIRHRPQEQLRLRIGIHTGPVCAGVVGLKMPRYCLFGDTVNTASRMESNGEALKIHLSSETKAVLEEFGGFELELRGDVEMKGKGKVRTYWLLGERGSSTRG
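Compound pre-incubated 30 min at room temperature on GloSensor-loaded HEK293 cells stably carrying hNpr1 and the pGS-40F cGMP biosensor. Stimulation uses hNppA at 0.1 nM final; luminescence is taken at baseline and 20 min post-agonist.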
FLuc SDR no ATP: binders stabilizing firefly luciferase, without ATP | shares compounds with FLuc inh-1 | Purified FLuc-C-HiBiT, Nano-Glo HiBiT luminescence, no ATP | Potency, µM (doses to about 32.7 µM), for inactives: top-dose activation (signal gain), most hits filed as activators | actives 7.8% (n = 1,300); note: nearly all actives have a fitted effect of over 55% in size
FLuc SDR ATP: binders stabilizing firefly luciferase, plus ATP | shares compounds with FLuc inh-1 | purified FLuc-C-HiBiT + ATP, HiBiT complementation luminescence | Potency, µM (top dose mostly 32.7 µM), inactives show at the top dose activation (gain of signal), hits mostly activators | actives 8.7% (n = 1,300);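 note: signal reports ligand binding via conformational change of the enzyme rather than luciferase catalysis; % of control where 0% means no effect; nearly all actives have a fitted effect of over 55% in size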
FLuc inh-2: firefly luciferase enzyme inhibition | purified FLuc-C-HiBiT enzyme, luciferin luminescence | AID 1963320 | actives 42% (n = 1,300) | Potency, µM (doses to about 32.7 µM), for the others: top-dose activity change, negative = inhibition, actives largely listed as inhibitors | shares compounds with FLuc inh-1; note: % is set by controls: 0 for no effect and ±100 for the full control effect; nearly all actives have a fitted effect of over 70% in size
Active calls of the source: *; [ ] = another dose, or the depositor's remark. Only some compounds are listed: those with a hit (about 7.4% of all), similar ones and a draw of the others. Unless noted, calls come from the whole dose curve; as a rule, active = well fitted curve in the direction sought with a large enough effect; inconclusive = small, poorly fitted or top-dose-only effect, or another doubt; inactive = no such curve, though single readings can be large; an effect the other way counts as inactive or inconclusive. Potency is the fitted concentration of half-maximal effect.

For CCc1ccccc1NC(=O)N1CCC2(CC1)SCC(=O)N2Cc1ccco1 the results were SNCA expr inhib 4.6%, NIH3T3 tox -21.2%, SNCA viab count 6.3%, FLuc inh-1 inactive, HEK293 tox -19.4% and NPR1 antag 2.7%.
`O=C(Nc1cccc(-c2nnc3n2CCCC3)c1)C1CCCC1` gave SNCA expr inhib -0.2%, NIH3T3 tox inactive, SNCA viab count 5.2%, FLuc inh-1 inactive, HEK293 tox 10.5% and NPR1 antag 1.0%.
`CC(C)C(=O)N1CCCN(c2ccnc3ccnn23)CC1` gave SNCA expr inhib 0.4%[87.6 µM], NIH3T3 tox inconclusive, SNCA viab count 20.1%[87.6 µM] and HEK293 tox -15.3%[172 µM].
Screening CN1CCN(c2ccc(-c3cc4c(ccn4C)c(C(=O)NCCN4CCNC4=O)n3)cc2)CC1 returned SNCA expr inhib -6.8%, NIH3T3 tox inconclusive, SNCA viab count -5.9%, FLuc inh-1 4.47µM*, HEK293 tox inconclusive, NPR1 antag 5.8%, FLuc SDR no ATP 24.7%, FLuc SDR ATP 16.0% and FLuc inh-2 inconclusive.
Screening Cc1cc(F)ccc1OC1(C(=O)O)CCN(c2ncnc3nc[nH]c23)CC1 returned SNCA expr inhib 6.3%, NIH3T3 tox 4.9%, SNCA viab count -0.6%, FLuc inh-1 inactive, HEK293 tox inactive, NPR1 antag 3.9%, FLuc SDR no ATP 10.1%, FLuc SDR ATP 6.7% and FLuc inh-2 3.0%.
FC(F)(F)Oc1cccc(CN2CCNc3cc(Nc4cccnc4)ncc3C2)c1 was read as SNCA expr inhib inconclusive, NIH3T3 tox inconclusive, SNCA viab count inconclusive, FLuc inh-1 inconclusive, HEK293 tox inconclusive and NPR1 antag -0.6%[70.6 µM].
For Cc1cnc(CC2CCCN(C(=O)CCc3c[nH]c4ccccc34)C2)n1C(C)C (stereo not given) the results were SNCA expr inhib 188.3%, NIH3T3 tox -25.3%, SNCA viab count 1.1%, FLuc inh-1 14.1µM*, HEK293 tox inconclusive, NPR1 antag -0.6%, FLuc SDR no ATP 13.4%, FLuc SDR ATP 14.5% and FLuc inh-2 4.1%.
`COc1ccc(-c2cnc(Nc3ccccc3)c3c2CCO3)cn1` gave SNCA expr inhib 96.4%[87.6 µM], NIH3T3 tox inconclusive, SNCA viab count -9.9%[87.6 µM], FLuc inh-1 3.55µM*, HEK293 tox inconclusive, NPR1 antag inconclusive, FLuc SDR no ATP 18.7%[49.3 µM], FLuc SDR ATP 11.8%[49.3 µM] and FLuc inh-2 inconclusive.
Screening CC(CCn1cccn1)NC(=O)c1csc2nc(-c3ccc(C(F)(F)F)cc3)cn12 (stereo not given) returned SNCA expr inhib -6.9%, NIH3T3 tox inconclusive, SNCA viab count -2.9%, FLuc inh-1 12.6µM*, HEK293 tox inconclusive, NPR1 antag -27.2%, FLuc SDR no ATP 17.2%, FLuc SDR ATP 12.3% and FLuc inh-2 9.89µM*.
`Cc1ccc(-c2noc(-c3ccccc3Br)n2)cc1` gave FLuc SDR no ATP inconclusive, FLuc SDR ATP inconclusive and FLuc inh-2 1.57µM*.
For CCOc1ccc(C(=O)Nc2ccc3oc(-c4ccc(C)cc4C)nc3c2)cc1Br the results were SNCA expr inhib -1.4% and SNCA viab count 2.3%.
For COc1ccc(CNC(=O)c2cc3cc(OC)ccc3oc2=O)cc1 the results were SNCA expr inhib -16.6% and SNCA viab count -14.0%.
`CCOc1ccc(C(=O)Nc2ccc(-c3nc4ccccc4s3)c(C)c2)cc1OCC` gave SNCA expr inhib 90.9%, SNCA viab count -2.4%, FLuc SDR no ATP 18.4%, FLuc SDR ATP 10.7% and FLuc inh-2 -10.3%.
CN1C[C@H](O)C[C@H]1c1nnc2n1CCN(C(=O)Cc1ccccc1)CC2 was read as SNCA expr inhib 8.3%, NIH3T3 tox 3.7%, SNCA viab count -8.1%, FLuc inh-1 inactive, HEK293 tox -7.0% and NPR1 antag -1.1%.
Cc1ccc(-c2noc(-c3nc(C(C)C)no3)n2)cc1 was read as SNCA expr inhib 153.2%, NIH3T3 tox -4.6%, SNCA viab count 4.1%, FLuc inh-1 7.08µM*, HEK293 tox -10.0%, NPR1 antag -20.0%, FLuc SDR no ATP 10.2%, FLuc SDR ATP 11.2% and FLuc inh-2 inconclusive.
For Cc1cc(C)cc(-c2ccc(CN3CCCC3C(=O)Nc3ccccc3Cl)cc2)c1 (stereo not given) the results were SNCA expr inhib 16.4%, NIH3T3 tox -18.4%, SNCA viab count 12.1% and HEK293 tox -15.0%.
`COc1cccc(Nc2ncc(-c3cccnc3)c3c2OCC3)c1` gave SNCA expr inhib 171.9%[87.6 µM], NIH3T3 tox inconclusive, SNCA viab count -3.9%[87.6 µM], FLuc inh-1 14.1µM*, HEK293 tox 100µM*, NPR1 antag -29.5%[70.6 µM], FLuc SDR no ATP 21.4%[49.3 µM], FLuc SDR ATP 13.8%[49.3 µM] and FLuc inh-2 inconclusive.
CN1CCN(c2cc(=O)c3ccnc(N4CCOCC4)c3o2)CC1 was read as SNCA expr inhib 10.5%[87.6 µM], NIH3T3 tox inconclusive, SNCA viab count 4.7%[87.6 µM], FLuc inh-1 inactive, HEK293 tox inactive and NPR1 antag 3.5%[70.6 µM].
For CCCCOc1nc(N)c2[nH]c(=O)n(CCCN(CCCN3CCOCC3)Cc3cccc(CC(=O)OC)c3)c2n1 the results were FLuc SDR no ATP 11.7%, FLuc SDR ATP 7.0% and FLuc inh-2 4.1%.
Screening c1ccc2c(c1)CCN2c1nccnc1OC1CCNC1 (stereo not given) returned SNCA expr inhib 4.5%, NIH3T3 tox -12.6%, SNCA viab count 10.8%, FLuc inh-1 inactive, HEK293 tox -35.3% and NPR1 antag -11.9%.
`Cn1cc(CN2C[C@H](C(=O)Nc3ccc(F)cc3)C[C@H]2c2cccc(C(F)(F)F)c2)cn1` gave SNCA expr inhib inconclusive, NIH3T3 tox inconclusive, SNCA viab count inconclusive, FLuc inh-1 inactive, HEK293 tox inconclusive and NPR1 antag -9.7%.

Screening results (PubChem BioAssay)
